{"source": "PubChem BioAssay (EPA / NIEHS)", "note": "Active and inactive are the calls of the source. The calls were made as follows: active = hit-call score of the fitted dose curve at least 0.9, where 1 is the maximum; inactive = score below 0.9.", "data": [{"read-out": "Monocyte Chemoattractant Protein-1 (MCP1), CCL2 (gene 6347)", "test": "BSK_BF4T_MCP1: BioMAP Diversity Plus: BF4T Assay for Monocyte Chemoattractant Protein-1 (MCP1) Biomarker Activity (AID 2284259)", "conditions": "primary human bronchial epithelial cells with fibroblasts", "procedure": "BSK_BF4T is a cell-based, multiplexed-readout assay that uses bronchial epithelial cells and dermal fibroblasts, a human vascular primary cell, with measurements taken at 24 hours after chemical dosing in a microplate: 96-well plate.BSK_BF4T_MCP1 is an assay component measured in the BSK_BF4T assay. It measures MCP-1 antibody related to regulation of gene expression using ELISA technology.Data from the assay component BSK_BF4T_MCP1 was analyzed at the endpoint, BSK_BF4T_MCP1, in the positive analysis fitting direction relative to DMSO as the negative control and baseline of activity. Using a type of binding reporter, gain or loss-of-signal activity can be used to understand protein changes. To generalize the intended target to other relatable targets, this assay endpoint is annotated to the 'cytokine' intended target family, where the subfamily is 'chemotactic factor'.\nThe levels of cell surface (or secreted, indicated by the prefix \"s\") biomarker endpoints were measured by ELISA. Overt cytotoxicity to cells in confluent adherent cultures (all systems other than the BT system) was assessed by measuring total protein levels using sulforhodamine B (SRB) staining in parallel cultures at the time of biomarker measurements, indicated as SRB endpoints. For proliferation assays for adherent cell types, individual cell types are cultured at sub-confluence and relative cell numbers quantified by SRB staining at time points optimized for each system (48 h: 3C and CASM3C systems; 72 h: BT and HDF3CGF systems; 96 h: SAg system). SRB was performed by staining cells with 0.1% SRB after fixation with 10% TCA and reading wells at 560 nm.Viability and proliferation of PBMC (T cells) was quantified by Alamar Blue reduction for the SAg and BT systems. For PBMC viability (referred to as PBMC Cytotoxicity within the assay endpoint names), cells were plated (75,000/well in a 96-well plate) and then chemical samples added for 1 h before addition of activators, SEB and TSST-1 (20 ng/mL final concentration each). Cells were incubated for 90 h. Then, Alamar Blue (20 uL/well) (Invitrogen, Cat DAL1100) was added for 6 h, and the plates were read with a fluorescence microplate reader at 546/580 nm (excitation/emission). For PBMC proliferation, cells were plated and activated as above but incubated for only 16 h prior to addition of Alamar Blue. Plates were read after 6 h.", "values": [{"smiles": "OCCC(F)(F)C(F)(F)C(F)(F)C(F)(F)F", "outcome": "inactive"}, {"smiles": "NCC(F)(F)C(F)(F)C(F)(F)C(F)(F)F", "outcome": "inactive"}, {"smiles": "OC(O)(C(F)C(O)(O)C(F)(F)F)C(F)(F)F", "outcome": "inactive"}, {"smiles": "O=S(=O)(O)CCC(F)(F)C(F)(F)C(F)(F)C(F)(F)C(F)(F)C(F)(F)F", "outcome": "inactive"}, {"smiles": "FC(F)(F)COC(OCC(F)(F)F)OCC(F)(F)F", "outcome": "inactive"}, {"smiles": "O=C(Cl)C(F)(F)C(F)(F)C(F)(F)C(=O)Cl", "outcome": "inactive"}, {"smiles": "FC(F)C(F)(F)COCC1CO1", "note": "(stereo not given)", "outcome": "inactive"}, {"smiles": "FC(F)(F)C(F)(F)C(F)(F)C(F)(F)C(F)(F)C(F)(F)I", "outcome": "inactive"}, {"smiles": "C[Si](C)(C)C(F)(F)C(F)(F)C(F)(F)F", "outcome": "inactive"}, {"smiles": "FC(F)=C(F)C(F)(F)C(F)(F)C(F)(F)C(F)(F)C(F)(F)C(F)(F)F", "outcome": "inactive"}]}]}
